Assay outcomes (PubChem)
FGF22 binding: binders of human FGF22 protein, primary screen, FGF22 synaptogenesis inhibitor project, biophysical, thermal shift, single point; Fibroblast growth factor 22 (Homo sapiens), Q9HCT0; activity (Tm shift, normalised), % at 9.99 µM; recombinant FGF22 thermal shift, SYPRO orange fluorescence; percent of sucrose octasulfate shift, DMSO zero; hit rate 1.5% among 340,000;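 active = mean Tm shift, scaled 0 neutral to 100 positive control, at about 1.3% or above, every replicate too, limit read from the data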
Target sequence (Q9HCT0 whole entry, looked up): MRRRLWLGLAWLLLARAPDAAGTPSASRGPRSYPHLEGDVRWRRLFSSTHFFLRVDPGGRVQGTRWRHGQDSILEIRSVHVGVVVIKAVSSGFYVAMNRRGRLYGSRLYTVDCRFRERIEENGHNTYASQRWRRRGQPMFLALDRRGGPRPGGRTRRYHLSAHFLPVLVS
CFTR F508del cor: F508del CFTR correction, initial screen, CFBE line, single point; CFBE cells, YFP halide quenching; stimulated with forskolin plus potentiator P3; % fluorescence drop versus neutral controls; activity (quench increase), % at 7.58 µM; hit rate 0.36% among 350,000;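 active = mean added fluorescence quench of at least 8% versus neutral control, with both replicates also reaching 8%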;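 also: cells transiently co-express mutant CFTR-F508del with the halide-sensitive YFP; corrector assay measuring rescue of mutant channel to the surface after 24 h compound exposure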
Vif inh: HIV Vif self-association inhibitors, primary screen, imaging, HEK293T, single point; HEK293T cells, Vif self-association by quenched fluorescence, 24 h; inhibition, % at 7.49 µM; hit rate 0.35% among 340,000; AID 602346, 2012; in the data active = inhibition above about 50%, passing the limit was not always enough
An asterisk follows results filed as active; i = inactive; x = no result given. An excerpt weighted towards active compounds, which were near 1.7% of everything screened.

SMILES	FGF22 binding	CFTR F508del cor	Vif inh
CC(=O)c1cccc(NC(=O)NCCc2ccc(Cl)cc2)c1	0.0	1.7	-2.8
C[C@H](CO)N1C[C@H](C)[C@H](CN(C)CC2CC2)OCCCC[C@H](C)Oc2ccc(NC(=O)Cc3ccccc3)cc2C1=O	0.0	-1.8	x
CCCC(=O)Nc1ccc2c(c1)C(=O)N(C)C[C@@H](OC)[C@H](C)CN(C(=O)CC1CC1)[C@@H](C)CO2	0.0	-1.4	x
O=C(C[C@@H]1CC[C@@H](NC(=O)Nc2cccc(F)c2)[C@H](CO)O1)NCC1CCCCC1	0.1	-2.5	x
Cc1noc(C)c1NC(=O)Nc1ccc2c(c1)C(=O)N([C@@H](C)CO)C[C@@H](C)[C@@H](CN(C)C(=O)Nc1ccc3c(c1)OCO3)O2	-0.6	-3.7	x
O=S(=O)(c1ccc(Br)cc1)N1CCCc2ccccc21	0.0	10.8*	-5.1
CN(C)C(=O)c1ccc(-c2ccc([C@@H]3[C@H](C#N)N(C(=O)C4CCC4)[C@H]3CO)cc2)cc1	0.0	-3.3	x
O=C(Nc1ccc2c(c1)OCCO2)c1cc(-c2ccccn2)nc2ccc(Br)cc12	43.6*	-2.0	-6.7
COc1ccc(C2C(C(C)=O)=C(O)C(=O)N2c2nccs2)c(OC)c1 (stereo not drawn)	45.5*	-1.0	2.5
Cc1ccc(NC(=O)Cn2c(O)c(N=NC(N)=O)c3ccccc32)cc1	0.1	-1.6	-17.7
CCN(CC)CCn1nc2c3c(cccc3c1=O)-c1ccccc1-2	0.0	17.7*	-0.7
COc1ccc(-n2cnnc2SCC(=O)Nc2cc(S(=O)(=O)N3CCCCC3)ccc2C)cc1	x	-0.2	-1.7
CCC1=Nc2cc(C(=O)NCC3CCCO3)ccc2Sc2ccc(Cl)cc21 (stereo not drawn)	0.1	14.8*	-8.0
C[C@H]1CN([C@@H](C)CO)C(=O)c2cc(NS(C)(=O)=O)ccc2O[C@@H]1CN(C)Cc1ccccc1	0.2	-1.1	x
CCCC1=[N+](CC(C)=O)CCn2c(C)ccc21	43.2*	-0.4	-6.8
CCC(=O)N1C[C@H](C)[C@H](OC)CN(C)C(=O)c2cc(NC(=O)C3CCCCC3)ccc2OC[C@H]1C	-0.2	-3.2	x
C[C@H](CO)N1C[C@H](C)[C@H](CN(C)S(=O)(=O)c2cn(C)cn2)Oc2c(NC(=O)Nc3ccc(F)cc3)cccc2C1=O	0.0	-0.4	x
NC(=O)c1cc(Cl)ccc1OCC(=O)NC1CC1	0.4	9.0*	2.1
COc1ccc(/C=C/C(=O)Nc2ccc(S(=O)(=O)Nc3onc(C)c3C)cc2)cc1OC	0.0	0.5	x
CCOC(=O)c1oc2ccc(S(=O)(=O)n3nc(-c4ccc(OC)cc4)cc3N)cc2c1C	0.2	0.7	-15.6
C[C@@H]1CCCCO[C@H](CN(C)S(=O)(=O)c2ccccc2)[C@H](C)CN([C@H](C)CO)C(=O)c2cc(NC(=O)Nc3ccccc3)ccc2O1	-0.3	0.9	x
C[C@@H]1CN([C@@H](C)CO)C(=O)c2cc(NC(=O)Cn3cnnn3)ccc2O[C@H]1CN(C)C(=O)Nc1ccc(F)cc1	-0.2	-3.6	x
CCN(CC)CCNS(=O)(=O)c1ccc(Cl)cc1	x	x	7.0
CNC[C@H]1Oc2ccc(NC(=O)C3CC3)cc2CC(=O)N([C@@H](C)CO)C[C@@H]1C	-0.2	-0.8	x
C[C@H](CO)N1C[C@H](C)[C@@H](CN(C)C(=O)C2CCCCC2)Oc2ncc(C#Cc3cccc(F)c3)cc2C1=O	0.2	5.2	x
SMILES	FGF22 binding	CFTR F508del cor	Vif inh
CCCC(=O)NC(c1ccc(C(C)C)cc1)c1ccc2cccnc2c1O (stereo not drawn)	-0.3	12.4*	-3.8
CCN1[C@@H]2Cn3c(ccc(-c4cccc(F)c4)c3=O)[C@H]1[C@@H](C(=O)N(C)C)[C@@H]2CO	0.0	-0.1	x
Cc1cccc(N2CCN(C(=O)CCN3C(=O)C4C5C=CC(C5)C4C3=O)CC2C)c1 (stereo not drawn)	43.5*	-1.0	4.9
CC(=O)c1c(O)c(C)c(O)c2c1OC1=CC(=O)/C(=C(/C)N)C(=O)C12C (stereo not drawn)	0.1	x	x
C[C@@H]1CCCCO[C@H](CN(C)Cc2ccc(C(=O)O)cc2)[C@H](C)CN([C@@H](C)CO)C(=O)c2cc(NC(=O)Nc3ccccc3)ccc2O1	-0.2	-0.1	x
Cc1cccc(OC(C)C(=O)OCC(=O)N2CCN(c3ccccc3)CC2)c1 (stereo not drawn)	43.6*	0.5	-0.2
COC(=O)C[C@@H]1CC[C@@H]2[C@@H](COc3ccc(NC(=O)Nc4ccccc4C)cc3C(=O)N2C)O1	0.0	-3.2	x
Cc1ccc(NC(=S)NCCc2ccc(F)cc2)c(C)c1	x	x	5.5
COc1cc(C2=NOC(C(=O)NCc3ccccn3)C2)cc(OC)c1OC (stereo not drawn)	x	x	12.2
COc1cc(/C=C(\C#N)c2nc3ccccc3[nH]2)cc(OC)c1O	0.9	10.2*	-2.9
C[C@H](CO)N1C[C@H](C)[C@@H](CN(C)C(=O)Nc2ccc(C(F)(F)F)cc2)Oc2ccc(NC(=O)Cc3cn(C)c4ccccc34)cc2CC1=O	-0.3	0.2	x
